Key:
Test in all cases: PBM binding z-score (relative to random genomic background probes); higher = stronger binding; sequences stand for … in GC…GCGATTGACAGCGTAGAATGAAGG
[1] = test system: RARb homodimer (NR concentration 270 nM)
In short: (§1)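 Binding z-scores take random background probes as their reference. They come from custom Agilent 4×180K protein-binding microarrays incubated 1 h with ligand-free nuclear receptor dimers, with antibodies against each partner (one per run) detecting binding. Scanned fluorescence was regression-normalized.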

[2] = test system: RARg:RXRa (NR concentration 270 nM, RXRa partner concentration 90 nM)
In short: as §1

[3] = test system: RARg homodimer (NR concentration 270 nM)
In short: as §1

[4] = test system: RXRa DBDmut IVT, anti-RXR (DBD mutation: RXRa K156A/R161A, NR concentration 90 nM)
In short: as §1

[5] = test system: RXRa homodimer (NR concentration 180 nM)
In short: as §1

[6] = test system: THRa:RXRa (NR concentration 90 nM, RXRa partner concentration 90 nM)
In short: as §1

[7] = test system: THRa homodimer (NR concentration 90 nM)
In short: as §1

[8] = test system: VDR homodimer (NR concentration 270 nM)
In short: as §1

## CCTAGCAGGGCAATCTGGGTCACTCAAGGCTTGA
[1]
  PBM binding z-score: 2.36
[2]
  PBM binding z-score: 1.56
[3]
  PBM binding z-score: 1.89
[4]
  PBM binding z-score: 0.252
[5]
  PBM binding z-score: 0.981
[6]
  PBM binding z-score: 4.24
[7]
  PBM binding z-score: -0.0319
[8]
  PBM binding z-score: -0.354

## TCAGACAGGTGAAGGTGACTCAGGTACGCAGTCG
[1]
  PBM binding z-score: 1.6
[2]
  PBM binding z-score: 0.814
[3]
  PBM binding z-score: 0.949
[4]
  PBM binding z-score: 0.889
[5]
  PBM binding z-score: 0.995
[6]
  PBM binding z-score: 1.66
[7]
  PBM binding z-score: 0.461
[8]
  PBM binding z-score: 0.358

## ACTAGCAGGCCAAGTTTGGGTCACGCAAACAAAG
[1]
  PBM binding z-score: 2.72
[2]
  PBM binding z-score: 3.25
[3]
  PBM binding z-score: 2.19
[4]
  PBM binding z-score: -0.213
[5]
  PBM binding z-score: 1.71
[6]
  PBM binding z-score: 3.3
[7]
  PBM binding z-score: 1.78
[8]
  PBM binding z-score: 0.403

## AATACAGGGTAATCGTAGGCCAGAGTACGCACAG
[1]
  PBM binding z-score: 0.578
[2]
  PBM binding z-score: 0.923
[3]
  PBM binding z-score: 0.637
[4]
  PBM binding z-score: -0.324
[5]
  PBM binding z-score: 0.61
[6]
  PBM binding z-score: 1.34
[7]
  PBM binding z-score: -0.13
[8]
  PBM binding z-score: 0.508

## CGAACTAGGTCAAGGACAGTGACTCTCCGCACGC
[1]
  PBM binding z-score: 3.26
[2]
  PBM binding z-score: 3.85
[3]
  PBM binding z-score: 4.74
[4]
  PBM binding z-score: 1.45
[5]
  PBM binding z-score: 2.69
[6]
  PBM binding z-score: 3.31
[7]
  PBM binding z-score: 2.26
[8]
  PBM binding z-score: 0.341

## CCAGACAGGTGAAAGGTATCTCAGTCTGGTACGC
[1]
  PBM binding z-score: 0.311
[2]
  PBM binding z-score: 0.551
[3]
  PBM binding z-score: 0.554
[4]
  PBM binding z-score: 0.109
[5]
  PBM binding z-score: 0.972
[6]
  PBM binding z-score: 0.0736
[7]
  PBM binding z-score: -0.151
[8]
  PBM binding z-score: -0.194

## CCTAGTTGGTCAGGAGGTCGCACACCGGATATGA
[1]
  PBM binding z-score: 2.18
[2]
  PBM binding z-score: 2.4
[3]
  PBM binding z-score: 1.98
[4]
  PBM binding z-score: -0.149
[5]
  PBM binding z-score: 1.86
[6]
  PBM binding z-score: 1.66
[7]
  PBM binding z-score: 0.99
[8]
  PBM binding z-score: 1.59

## CATCCTAGGTCAGGGCCAGTATAGGAGGAACGTT
[1]
  PBM binding z-score: 2.73
[2]
  PBM binding z-score: 3.24
[3]
  PBM binding z-score: 4.12
[4]
  PBM binding z-score: 0.0171
[5]
  PBM binding z-score: 2.22
[6]
  PBM binding z-score: 2.52
[7]
  PBM binding z-score: 0.878
[8]
  PBM binding z-score: 0.11

## ACAGACAGGTGAGTGAAGATAACTCAGCTGGACG
[1]
  PBM binding z-score: -0.405
[2]
  PBM binding z-score: 0.185
[3]
  PBM binding z-score: 0.475
[4]
  PBM binding z-score: -0.658
[5]
  PBM binding z-score: 0.111
[6]
  PBM binding z-score: -0.344
[7]
  PBM binding z-score: -0.684
[8]
  PBM binding z-score: -0.624

## CCTAGTTGGTCAAGGACACACACGCTATAGGTAC
[1]
  PBM binding z-score: 1.47
[2]
  PBM binding z-score: 1.19
[3]
  PBM binding z-score: 1.81
[4]
  PBM binding z-score: 0.547
[5]
  PBM binding z-score: 0.578
[6]
  PBM binding z-score: 2.95
[7]
  PBM binding z-score: 2.82
[8]
  PBM binding z-score: 1.33

## AGTCAAAGTTCACTAGGTACCGTAAGATTCAGCT
[1]
  PBM binding z-score: 3.6
[2]
  PBM binding z-score: 4.92
[3]
  PBM binding z-score: 5.92
[4]
  PBM binding z-score: 4.36
[5]
  PBM binding z-score: 3.75
[6]
  PBM binding z-score: 1.65
[7]
  PBM binding z-score: -0.132
[8]
  PBM binding z-score: 3.97

## GCAGACAGGTGAAACGCAGGTCACTCAGGGTGGC
[1]
  PBM binding z-score: 3.35
[2]
  PBM binding z-score: 5.21
[3]
  PBM binding z-score: 2.47
[4]
  PBM binding z-score: -0.32
[5]
  PBM binding z-score: 2.43
[6]
  PBM binding z-score: 3.6
[7]
  PBM binding z-score: 0.663
[8]
  PBM binding z-score: 0.199

## GAGACTGGGGCATCAGCAGGTTACCATAACTTAA
[1]
  PBM binding z-score: 1.46
[2]
  PBM binding z-score: 0.941
[3]
  PBM binding z-score: 0.703
[4]
  PBM binding z-score: 0.142
[5]
  PBM binding z-score: 0.509
[6]
  PBM binding z-score: 1.3
[7]
  PBM binding z-score: 0.361
[8]
  PBM binding z-score: -0.0346

## ATAAGTAGGTTACATCCGGGTCATTCAGGCTATG
[1]
  PBM binding z-score: 2.83
[2]
  PBM binding z-score: 3.41
[3]
  PBM binding z-score: 2.17
[4]
  PBM binding z-score: 1.37
[5]
  PBM binding z-score: 3.12
[6]
  PBM binding z-score: 3.72
[7]
  PBM binding z-score: 2.7
[8]
  PBM binding z-score: 3.19

## TAACCAAGGTGAGCTGAGGTCGTTGATCCAACTC
[1]
  PBM binding z-score: 1.63
[2]
  PBM binding z-score: 1.33
[3]
  PBM binding z-score: 0.926
[4]
  PBM binding z-score: -0.0437
[5]
  PBM binding z-score: 1.58
[6]
  PBM binding z-score: 4.65
[7]
  PBM binding z-score: 1.86
[8]
  PBM binding z-score: 1.81

Reference: the supplement of paper PMC6555819
